# Test results: PubChem BioAssay (NCATS)
# Inconclusive results are not listed. Activity calls are given as the source filed them. Unless noted, the call rests on the fitted dose curve; in most records, active means well fitted curve in either direction with a large enough effect (not every such curve was filed as active); inconclusive means small, poorly fitted or top-dose-only effect, or another doubt; inactive means flat fitted curve, though single readings scatter.
# How the values were obtained:
# [1] = target: Lysosomal acid glucosylceramidase (Homo sapiens) (UniProt P04062); assay: Glucocerebrosidase-p2 (AID 348; in the data active means potency below about 10 µM; further: potency means the concentration at half of the fitted maximal effect); settings: purified GBA, blue fluorogenic substrate, 40 min
# Procedure, shortened: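 Compounds titrated from 0.6 nM upwards against 0.2 nM enzyme in pH 5.9 citric acid/KH2PO4, taurocholate, tween-20; blue fluorogenic substrate 80 uM, 40 min room temperature, stopped and read Ex 365/Em 440 for AC50.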
# [2] = AP1 Signaling Pathway (AID 357); settings: ME-180 AP-1-bla reporter, EGF-induced, beta-lactamase ratio, 5 h; at 7.69 µM (top of the series) unless noted;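 further: ME-180 reporter cells stimulated with EGF at its EC50 level; on the % scale 0 is the no-effect control and ±100 the full control effect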
# Procedure, shortened: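 A ratiometric CCF4 readout (405 nm excitation; 460 and 530 nm emission) quantified AP-1-driven beta-lactamase in ME-180 cells after 5 h with compound and EC50 EGF; AC50 values were derived for activators and inhibitors.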
# [3] = target: Cytochrome P450 1A2 (Homo sapiens) (UniProt P05177); assay: p450-cyp1a2 (AID 410; calls by dose curve; further: potency means the concentration at half of the fitted maximal effect;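 on activity change, negative = inhibition: -100% = full effect of reference inhibitor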); settings: recombinant CYP1A2, luciferin-ME demethylation, luminescence; series mostly up to 57 µM
# Procedure, shortened: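 Inhibition was calculated relative to 57 uM furafylline (full inhibition). The reaction used human CYP1A2 at 20nM with Luciferin-ME at its Km, 100uM, driven by an NADPH-regenerating system for 60 min at room temperature.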
# [4] = NFAT Signaling Pathway (AID 444); settings: Jurkat NFAT-bla M1, carbachol, beta-lactamase ratio, 5 h; at 7.69 µM (top of the series) unless noted;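 further: carbachol stimulus at about its EC50 of 1 µM final; on the % scale 0 is the no-effect control and ±100 the full control effect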
# Procedure, shortened: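 Jurkat cells carrying an NFAT-driven β-lactamase reporter and co-transfected muscarinic M1 receptor were treated with compound plus carbachol (1 uM final, an EC50 level) for 5 h at 37 °C. CCF4 loading followed for 1 h at RT; 460/530 nm ratio gave %activity.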
# [5] = Stat Signaling Pathway (AID 446); settings: ME-180 SIE beta-lactamase reporter, IL-6 stimulated, 5 h; at 7.69 µM (top of the series) unless noted;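 further: ME-180 cervical cancer cells given 40 pM IL-6 alongside compound; SIE-controlled beta-lactamase reporter measured as 460/530 nm FRET emission ratio; on the % scale 0 is the no-effect control and ±100 the full control effect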
# Procedure, shortened: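 Screening format detects activators and inhibitors alike: ME-180 SIE-bla cells stimulated at 40 pM IL-6 for 5 hrs with compound, then dual-emission beta-lactamase read at 405 nm excitation.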
# [6] = target: Glucocorticoid receptor (Homo sapiens) (UniProt P04150); assay: GR-EFC Redistribution (AID 451; calls by dose curve; further: potency means the concentration at half of the fitted maximal effect); settings: CHO-K1 GR-EFC translocation, beta-gal luminescence, 2 h
# Procedure, shortened: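 CHO-K1 cells stably expressing nuclear-localized β-gal enzyme acceptor and GR fused C-terminally to the enzyme donor fragment; ligand-driven nuclear translocation restores β-gal by complementation. Compounds titrated up to 46 uM final, 2 h at 37 °C; luminescence read.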
# [7] = target: Mitogen-activated protein kinase 10 (Mus musculus) (UniProt Q61831); assay: JNK3 AlphaScreen Assay (AID 530); settings: JNK3 lysate, c-Jun phosphorylation; series mostly up to 57.1 µM;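 further: kinase came from lysate of stimulated human HepG2 cells; signal reports phosphorylation of biotinylated GST-cJun 1-79 at Ser73 with 10 µM ATP; on the % scale 0 is the no-effect control and ±100 the full control effect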
# Procedure, shortened: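 JNK3 came from HepG2 lysates pre-activated with IL-1beta and TNF-alpha and phosphorylated biotinylated GST-cJun (1-79) at 10 uM ATP, pH 7.6, room temperature. Compounds were titrated. AlphaScreen signal used anti-phospho-cJun (Ser73) antibody.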
# [8] = target: 3',5'-cyclic-AMP phosphodiesterase 4B (Homo sapiens) (UniProt Q07343); assay: qHTS Assay for Inhibitors of PDE-IV (AID 607; active means well fitted activation curve with a large enough effect in the main read-out, with a control signal flat, not every such curve was filed as active; further: % of control where 0% means no effect); settings: HEK293 ACTOne CNG channel cells, membrane potential fluorescence; series mostly up to 22.9 µM
# Procedure, shortened: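 The readout is membrane depolarisation from a cAMP-sensing CNG channel, detected with a potential dye at ex 535/em 590. Cells were HEK293-derived (endogenous PDE-IV) at 1000 cells/well, titrated up to 22.9 uM final.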
# [9] = target: Cytochrome P450 3A4 (Homo sapiens) (UniProt P08684); assay: qHTS Assay for Inhibitors and Substrates of Cytochrome P450 3A4 (AID 884; active means well fitted curve in the direction sought with a large enough effect; an effect the other way counts as inactive or inconclusive; further: nearly all actives have a fitted effect of over 50% in size; further: potency means the concentration at half of the fitted maximal effect); settings: recombinant CYP3A4, Luciferin-PPXE luminescence; series mostly up to 57.1 µM
# Procedure, shortened: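 20 nM human CYP3A4 with 25 uM Luciferin-PPXE (at KM) in 200 mM KPO4, preincubated 10 min with compound; NADPH regeneration started a 60 min RT reaction. Luciferin detected by luminescence, normalized to 57 uM ketoconazole as full inhibition.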
# [10] = target: Cytochrome P450 3A4 (Homo sapiens) (UniProt P08684); assay: qHTS Assay for Activators of Cytochrome P450 3A4 (AID 885; active means well fitted curve in the direction sought with a large enough effect; an effect the other way counts as inactive or inconclusive; further: nearly all actives have a fitted effect of over 65% in size; further: potency means the concentration at half of the fitted maximal effect); settings: recombinant CYP3A4, Luciferin-PPXE luminescence, 60 min; series mostly up to 57.1 µM
# Procedure, shortened: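 Steps: enzyme/substrate mix dispensed; compound added, 10 min RT; NADPH regeneration solution added, 60 min RT; luciferin detection buffer stops reaction; 20 min later luminescence measured.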
# [11] = qHTS Assay for Lipid Storage Modulators (AID 1519; calls by dose curve); settings: Drosophila S3 cells, BODIPY lipid droplet/cell ratio, laser cytometry, cells loaded with oleic acid; for activity change, negative = inhibition: at 57.5 µM (top of the series)
# Procedure, shortened: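 Cells seeded at 5,000 per well were treated with compounds over a concentration series and loaded with oleic acid (400 uM, as added). Lipid droplet fluorescence (488 nm excitation, 500-530 nm channel) was read by laser-scanning cytometry and normalized to 20 uM Triacsin C.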
# [12] = Primary qHTS for small molecule stabilizers of the endoplasmic reticulum resident proteome: Secreted ER Calcium Modulated Protein (SERCaMP) assay (AID 1508630; active means well fitted curve in the direction sought with a large enough effect; an effect the other way counts as inactive or inconclusive; further: on the % scale 0 is the no-effect control and ±100 the full control effect); settings: SH-SY5Y GLuc-SERCaMP (Gaussia luciferase released on ER calcium loss) secretion, thapsigargin, luminescence; series mostly up to 38.4 µM
# Procedure, shortened: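 GLuc-SERCaMP-expressing SH-SY5Y cells, pretreated 16 h with compound, are challenged with thapsigargin to empty ER calcium stores; after 4 h, coelenterazine is added directly to the medium and luminescence is imaged.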
# [13] = target: Cytochrome P450 2C9 (Homo sapiens) (UniProt P11712); assay: qHTS Assay for Inhibitors and Substrates of Cytochrome P450 2C9 (AID 883; active means well fitted curve in the direction sought with a large enough effect; an effect the other way counts as inactive or inconclusive; further: potency means the concentration at half of the fitted maximal effect; nearly all actives have a fitted effect of over 60% in size); settings: recombinant CYP2C9, luciferin-H luminescence, 60 min; series mostly up to 57.1 µM
# Procedure, shortened: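 Human CYP2C9 (10nM) hydroxylated Luciferin-H (100uM, at its KM) to luciferin in 25mM KPO4. Compound was preincubated 10 min at 37C, then NADPH regeneration started a 60 min reaction at 37C. Luminescence was read after detection reagent, normalized to 57uM sulphaphenazole.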
# [14] = target: Cytochrome P450 2D6 (Homo sapiens) (UniProt P10635); assay: qHTS Assay for Inhibitors and Substrates of Cytochrome P450 2D6 (AID 891; active means well fitted curve in the direction sought with a large enough effect; an effect the other way counts as inactive or inconclusive; further: potency means the concentration at half of the fitted maximal effect; nearly all actives have a fitted effect of over 60% in size); settings: recombinant CYP2D6, luciferin-ME EGE luminescence; series mostly up to 57.1 µM
# Procedure, shortened: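 Human CYP2D6 (5 nM) with 30 uM Luciferin-ME EGE (at Km) in 100 mM KPO4, compound preincubated 10 min, then NADPH regeneration system for 60 min at room temperature. Luciferin read by luminescence; normalized to 1.43 uM quinidine.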
# [15] = target: Cytochrome P450 2C19 (Homo sapiens) (UniProt P33261); assay: qHTS Assay for Inhibitors and Substrates of Cytochrome P450 2C19 (AID 899; active means well fitted curve in the direction sought with a large enough effect; an effect the other way counts as inactive or inconclusive; further: potency means the concentration at half of the fitted maximal effect; nearly all actives have a fitted effect of over 60% in size); settings: recombinant CYP2C19, luciferin-H EGE luminescence; series mostly up to 57.1 µM
# Procedure, shortened: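 Human CYP2C19 (5nM) with Luciferin-H EGE at 10uM (its KM) in 50mM KPO4 was preincubated with compound for 10 min at 37C. NADPH regeneration started a 60 min 37C reaction. Luciferin was read by luminescence, normalized to 57uM ketoconazole.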
# [16] = qHTS Assay for Identification of Small Molecule Agonists for Hypoxia Response Element Signaling Pathway (AID 914; active means well fitted activation curve with a large enough effect in the signal ratio, with a control signal flat, not every such curve was filed as active; the % refers to the signal ratio; further: % of control where 0% means no effect); settings: ME-180 (cervical carcinoma) HRE-bla reporter, beta-lactamase ratio, CoCl2, 17 h; activation: stronger effect = higher value
# Procedure, shortened: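 Reporter activity (beta-lactamase, CCF4 460nm/530nm ratio) in HRE-bla ME-180 cells is recorded after 17 h compound exposure with EC50 CoCl2 at 37 degrees Celsius. AC50 values come from titration data.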
# [17] = measured here: cell count channel max response
# [18] = measured here: lipid channel max response
# Lysosomal acid glucosylceramidase (Homo sapiens), sequence (P04062 whole entry, looked up): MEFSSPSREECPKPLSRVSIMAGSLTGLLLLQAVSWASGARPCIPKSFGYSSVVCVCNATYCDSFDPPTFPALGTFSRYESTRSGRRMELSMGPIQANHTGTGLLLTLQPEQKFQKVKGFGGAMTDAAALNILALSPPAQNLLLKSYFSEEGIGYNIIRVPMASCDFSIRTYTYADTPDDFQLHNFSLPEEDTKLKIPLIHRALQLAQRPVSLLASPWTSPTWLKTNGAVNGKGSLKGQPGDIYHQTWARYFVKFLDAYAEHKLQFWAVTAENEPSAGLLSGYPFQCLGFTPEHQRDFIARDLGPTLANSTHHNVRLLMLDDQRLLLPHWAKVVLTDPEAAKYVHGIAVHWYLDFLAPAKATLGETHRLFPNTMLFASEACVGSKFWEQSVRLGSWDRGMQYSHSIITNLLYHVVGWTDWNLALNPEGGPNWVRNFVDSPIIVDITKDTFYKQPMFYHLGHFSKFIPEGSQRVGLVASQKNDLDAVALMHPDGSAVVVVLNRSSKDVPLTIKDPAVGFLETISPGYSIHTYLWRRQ
# 3',5'-cyclic-AMP phosphodiesterase 4B (Homo sapiens), sequence (Q07343 whole entry, looked up): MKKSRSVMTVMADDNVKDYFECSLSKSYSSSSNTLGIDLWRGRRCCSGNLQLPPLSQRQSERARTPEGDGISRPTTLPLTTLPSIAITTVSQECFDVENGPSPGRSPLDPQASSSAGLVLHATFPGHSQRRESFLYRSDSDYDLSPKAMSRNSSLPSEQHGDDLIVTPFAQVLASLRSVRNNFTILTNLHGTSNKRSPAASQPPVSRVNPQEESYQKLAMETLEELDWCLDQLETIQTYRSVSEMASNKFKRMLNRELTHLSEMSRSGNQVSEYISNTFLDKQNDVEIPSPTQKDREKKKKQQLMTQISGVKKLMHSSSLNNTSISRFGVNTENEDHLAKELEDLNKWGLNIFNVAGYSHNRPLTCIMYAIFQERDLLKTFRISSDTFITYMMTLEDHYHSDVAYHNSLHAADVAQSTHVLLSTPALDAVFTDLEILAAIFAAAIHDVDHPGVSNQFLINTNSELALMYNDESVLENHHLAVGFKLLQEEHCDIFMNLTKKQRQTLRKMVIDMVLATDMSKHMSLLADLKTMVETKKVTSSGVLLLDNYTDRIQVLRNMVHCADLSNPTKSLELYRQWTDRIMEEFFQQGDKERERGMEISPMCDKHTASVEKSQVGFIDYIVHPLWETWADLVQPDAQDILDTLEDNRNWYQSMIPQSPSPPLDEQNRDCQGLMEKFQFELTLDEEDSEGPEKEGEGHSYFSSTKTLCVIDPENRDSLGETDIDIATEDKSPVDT
# Glucocorticoid receptor (Homo sapiens), sequence (P04150 whole entry, looked up, the tested form may be a part): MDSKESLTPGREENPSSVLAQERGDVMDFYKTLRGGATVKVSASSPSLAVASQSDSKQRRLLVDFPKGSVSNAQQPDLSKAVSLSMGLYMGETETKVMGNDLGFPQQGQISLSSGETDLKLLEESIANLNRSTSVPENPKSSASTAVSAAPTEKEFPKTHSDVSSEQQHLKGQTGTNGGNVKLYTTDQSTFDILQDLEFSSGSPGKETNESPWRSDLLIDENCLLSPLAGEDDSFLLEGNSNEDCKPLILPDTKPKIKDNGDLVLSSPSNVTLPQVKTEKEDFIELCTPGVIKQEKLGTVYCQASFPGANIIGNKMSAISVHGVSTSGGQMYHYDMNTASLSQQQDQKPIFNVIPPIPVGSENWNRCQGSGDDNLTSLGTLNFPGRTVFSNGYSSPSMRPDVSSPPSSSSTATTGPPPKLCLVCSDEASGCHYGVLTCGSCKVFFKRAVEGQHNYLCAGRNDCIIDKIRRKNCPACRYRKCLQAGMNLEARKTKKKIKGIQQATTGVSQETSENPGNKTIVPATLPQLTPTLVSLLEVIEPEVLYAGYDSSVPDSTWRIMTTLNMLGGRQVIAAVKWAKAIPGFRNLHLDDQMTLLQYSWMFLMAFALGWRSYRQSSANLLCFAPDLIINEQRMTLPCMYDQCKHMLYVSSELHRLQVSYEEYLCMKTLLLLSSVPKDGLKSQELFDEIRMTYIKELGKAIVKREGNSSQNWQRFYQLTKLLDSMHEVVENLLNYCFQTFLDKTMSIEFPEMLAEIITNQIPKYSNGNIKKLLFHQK
# Cytochrome P450 3A4 (Homo sapiens), sequence (P08684 whole entry, looked up): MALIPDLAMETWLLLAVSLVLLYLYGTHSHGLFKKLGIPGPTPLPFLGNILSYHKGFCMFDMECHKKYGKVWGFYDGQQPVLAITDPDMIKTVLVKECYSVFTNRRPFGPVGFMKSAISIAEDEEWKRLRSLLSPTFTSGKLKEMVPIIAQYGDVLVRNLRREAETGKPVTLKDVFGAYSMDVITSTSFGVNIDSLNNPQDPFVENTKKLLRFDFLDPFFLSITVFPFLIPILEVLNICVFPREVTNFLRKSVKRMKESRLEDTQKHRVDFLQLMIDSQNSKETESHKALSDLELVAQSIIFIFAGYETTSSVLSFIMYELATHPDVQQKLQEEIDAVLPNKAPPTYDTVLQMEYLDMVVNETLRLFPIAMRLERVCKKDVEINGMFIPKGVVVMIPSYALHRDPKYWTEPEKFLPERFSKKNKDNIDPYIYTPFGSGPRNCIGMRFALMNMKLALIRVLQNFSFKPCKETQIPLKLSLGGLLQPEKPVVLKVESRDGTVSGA
# Cytochrome P450 1A2 (Homo sapiens), sequence (P05177 whole entry, looked up): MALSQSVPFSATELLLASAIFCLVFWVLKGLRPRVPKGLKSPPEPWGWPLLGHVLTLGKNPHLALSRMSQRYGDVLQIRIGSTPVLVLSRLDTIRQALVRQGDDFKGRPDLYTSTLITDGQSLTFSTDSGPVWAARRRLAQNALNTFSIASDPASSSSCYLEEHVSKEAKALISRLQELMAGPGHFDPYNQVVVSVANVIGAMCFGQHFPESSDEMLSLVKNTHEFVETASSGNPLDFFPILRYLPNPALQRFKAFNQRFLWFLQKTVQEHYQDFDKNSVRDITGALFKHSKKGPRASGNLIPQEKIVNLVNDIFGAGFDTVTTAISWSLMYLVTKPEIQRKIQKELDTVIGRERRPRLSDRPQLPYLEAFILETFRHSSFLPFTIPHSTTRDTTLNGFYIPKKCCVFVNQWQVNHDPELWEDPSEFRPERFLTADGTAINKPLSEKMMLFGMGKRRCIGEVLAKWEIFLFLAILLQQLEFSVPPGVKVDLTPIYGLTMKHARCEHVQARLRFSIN
# Cytochrome P450 2D6 (Homo sapiens), sequence (P10635 whole entry, looked up): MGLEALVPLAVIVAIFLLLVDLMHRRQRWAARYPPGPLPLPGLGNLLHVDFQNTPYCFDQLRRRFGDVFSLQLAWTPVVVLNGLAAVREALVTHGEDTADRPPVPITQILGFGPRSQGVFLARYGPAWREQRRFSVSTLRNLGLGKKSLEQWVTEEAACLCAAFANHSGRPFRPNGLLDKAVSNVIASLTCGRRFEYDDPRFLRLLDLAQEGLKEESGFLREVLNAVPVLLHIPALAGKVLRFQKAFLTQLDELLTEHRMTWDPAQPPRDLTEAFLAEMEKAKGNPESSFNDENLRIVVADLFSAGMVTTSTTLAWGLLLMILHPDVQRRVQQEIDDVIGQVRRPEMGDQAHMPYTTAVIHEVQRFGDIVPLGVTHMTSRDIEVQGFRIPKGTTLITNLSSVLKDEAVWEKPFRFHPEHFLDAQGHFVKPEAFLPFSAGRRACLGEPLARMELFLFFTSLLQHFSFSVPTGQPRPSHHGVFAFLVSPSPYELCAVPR
# Cytochrome P450 2C9 (Homo sapiens), sequence (P11712 whole entry, looked up): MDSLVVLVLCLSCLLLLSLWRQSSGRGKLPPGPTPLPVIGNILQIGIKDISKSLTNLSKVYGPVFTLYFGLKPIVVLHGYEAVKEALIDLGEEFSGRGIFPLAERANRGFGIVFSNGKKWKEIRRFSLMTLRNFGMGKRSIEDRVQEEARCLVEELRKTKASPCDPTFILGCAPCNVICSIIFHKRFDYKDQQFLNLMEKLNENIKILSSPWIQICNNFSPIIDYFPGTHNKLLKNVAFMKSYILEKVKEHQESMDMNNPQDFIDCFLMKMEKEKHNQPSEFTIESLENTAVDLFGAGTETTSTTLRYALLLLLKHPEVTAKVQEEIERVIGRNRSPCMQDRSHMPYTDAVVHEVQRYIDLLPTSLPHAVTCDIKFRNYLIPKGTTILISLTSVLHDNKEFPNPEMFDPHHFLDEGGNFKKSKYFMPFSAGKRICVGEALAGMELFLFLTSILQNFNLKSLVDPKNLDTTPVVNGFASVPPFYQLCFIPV
# Cytochrome P450 2C19 (Homo sapiens), sequence (P33261 whole entry, looked up): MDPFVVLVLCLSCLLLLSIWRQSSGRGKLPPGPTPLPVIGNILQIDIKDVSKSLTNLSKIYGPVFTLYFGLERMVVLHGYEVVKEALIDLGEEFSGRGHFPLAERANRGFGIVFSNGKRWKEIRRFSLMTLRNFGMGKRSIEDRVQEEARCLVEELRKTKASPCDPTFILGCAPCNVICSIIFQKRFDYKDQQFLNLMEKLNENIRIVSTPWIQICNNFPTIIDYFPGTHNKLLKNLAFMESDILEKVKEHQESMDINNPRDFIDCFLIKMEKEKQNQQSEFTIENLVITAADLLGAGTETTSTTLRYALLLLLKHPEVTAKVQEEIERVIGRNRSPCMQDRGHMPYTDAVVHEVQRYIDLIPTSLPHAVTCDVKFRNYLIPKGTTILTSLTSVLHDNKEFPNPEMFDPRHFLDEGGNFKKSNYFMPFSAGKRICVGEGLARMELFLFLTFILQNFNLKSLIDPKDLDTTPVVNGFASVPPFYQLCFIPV
SMILES,Potency [1],"activity change, negative = inhibition [2]",Potency [3],"activity change, negative = inhibition [4]","activity, negative = inhibition [5]",Potency [6],outcome [7],Potency [8],Potency [9],Potency [10],"activity change, negative = inhibition [11]","max response [11, 17] [%]","max response [11, 18] [%]",Potency [12],Potency [13],Potency [14],Potency [15],activation [16]
O=C(c1cc(C(F)(F)F)cc(C(F)(F)F)c1)N1CCC2(CC1)CN(c1ccccc1)C2,> 11.4 µM (inactive),29.9% (inactive),inactive,-25.4% (inactive),2.58% (inactive),> 46 µM (inactive),inactive,inactive,inactive,3.98 µM (active),-8.64% (inactive),5.35,-1.3,inactive,–,–,–,–
O=C(c1cc(C(F)(F)F)cc(C(F)(F)F)c1)N1CCC[C@@]2(CCN(Cc3nccs3)C2)C1,> 11.4 µM (inactive),4.84% (inactive),20 µM (active),-21.5% (inactive),-3.68% (inactive),> 46 µM (inactive),inactive,inactive,3.16 µM (active),inactive,1.58% (inactive),26,28.9,inactive,–,–,–,–
O=C(c1cc(C(F)(F)F)cc(C(F)(F)F)c1)N1CCC[C@@]2(CCN(Cc3ccncc3)C2)C1,> 11.4 µM (inactive),-6.9% (inactive),12.6 µM (active),-25.1% (inactive),-8.97% (inactive),> 46 µM (inactive),inactive,inactive,–,inactive,7.2% (inactive),20.1,28.8,inactive,0.0794 µM (active),5.01 µM (active),0.199 µM (active),–
O=C(c1cccc(F)c1)N1CCC2(CC1)CCN(c1ccccc1)CC2,> 11.4 µM (inactive),-0.371% (inactive),15.8 µM (active),-2.46% (inactive),-10.8% (inactive),> 46 µM (inactive),inactive,inactive,inactive,7.94 µM (active),3.88% (inactive),-3.82,4.22,inactive,–,–,–,–
O=C(c1cnccn1)N1CCC2(CC1)CCN(C(c1ccccc1)c1ccccc1)CC2,> 11.4 µM (inactive),8.38% (inactive),10 µM (active),-20.1% (inactive),6.95% (inactive),> 46 µM (inactive),inactive,inactive,inactive,3.16 µM (active),1.71% (inactive),1.55,5.2,inactive,–,3.98 µM (active),–,–
Cc1noc(C)c1C(=O)N1CCC2(CCN(C(=O)Nc3ccccc3)CC2)CC1,> 11.4 µM (inactive),-7.04% (inactive),inactive,-2.66% (inactive),-7.75% (inactive),> 46 µM (inactive),inactive,inactive,inactive,–,3.9% (inactive),-0.903,4.81,inactive,–,–,–,–
O=C(c1ccncc1)N1CCC[C@@]2(CCN(c3ccccn3)C2)C1,> 11.4 µM (inactive),-20.6% (inactive),20 µM (active),6.17% (inactive),-0.0595% (inactive),> 46 µM (inactive),inactive,inactive,7.94 µM (active),–,4.35% (inactive),14.4,22.3,inactive,–,–,–,–
COc1ccc(C(=O)N2CCC[C@@]3(CCN(Cc4ccc(C#N)cc4)C3)C2)cc1,> 11.4 µM (inactive),-1.6% (inactive),inactive,-4.67% (inactive),3.73% (inactive),> 46 µM (inactive),inactive,inactive,–,inactive,3.64% (inactive),10.2,17.8,inactive,–,–,–,–
O=C(c1ccco1)N1CCC2(CC1)CN(c1ccc(-c3ccccc3)cc1)C2,> 11.4 µM (inactive),-23.8% (inactive),1 µM (active),-4.82% (inactive),-21.1% (inactive),> 46 µM (inactive),inactive,inactive,inactive,3.98 µM (active),2.85% (inactive),-15.3,-11.7,inactive,–,–,–,–
O=C(c1cc(C(F)(F)F)cc(C(F)(F)F)c1)N1CCC2(CCN(Cc3nccs3)CC2)CC1,> 11.4 µM (inactive),-2.3% (inactive),inactive,-17.7% (inactive),-29.1% (inactive),> 46 µM (inactive),inactive,inactive,inactive,–,1.84% (inactive),16.9,21.6,inactive,–,–,–,–
O=C(Oc1ccccc1)N1CCC2(CC1)CCN(c1ncccn1)CC2,> 11.4 µM (inactive),3.96% (inactive),inactive,-8.96% (inactive),-1.88% (inactive),> 46 µM (inactive),inactive,inactive,inactive,6.31 µM (active),2.83% (inactive),-3.54,1.32,inactive,–,–,–,2.8% (inactive)
CC(C)NC(=O)N1CCC2(CC1)CCN(C(=O)c1cccc(F)c1)CC2,> 11.4 µM (inactive),10.6% (inactive),inactive,6.56% (inactive),7.13% (inactive),> 46 µM (inactive),inactive,inactive,inactive,20 µM (active),1.61% (inactive),-10.3,-8.2,inactive,–,–,–,–
